Laboratory results published in PubChem BioAssay AID1159580 (chemical genetic matrix, 2015).
“And” between values parts separate entries of the source, which are not always exact repeats. Equal entries are not always repeated. Out of some 5,500 compounds screened, about 2,000 (36%) were called active. About 18% were inconclusive and are not listed. No stated cut-off is given here; in the data, active means normalized growth mostly below about 0.91 (no sharp cut-off); inconclusive means no clear call, values can overlap the other calls; inactive means mostly above about 0.92. The list shows a part of the results.

Experiment: chemical genetic growth profiling, strain panel (AID 1159580);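 further: tested at 20 µM; growth read once vehicle control cultures reached saturation at 30 °C; 1 = growth at the plate median or of vehicle wells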
Conditions: S. cerevisiae deletion strains, growth OD

Measured: normalized growth

CCCCCCCCCCCCCCCC[N+](C)(C)C
active: locus YAL013W, strain DEP1, stronger effect = lower value 0.0576 | locus YAL021C, strain ccr4, stronger effect = lower value 0.0584 | locus YAL026C, strain drs2, stronger effect = lower value 0.0563 | locus YAL030W, strain snc1, stronger effect = lower value 0.0653 | locus YBL061C, strain skt5, stronger effect = lower value 0.057 | locus YBR009C, strain hhf1, stronger effect = lower value 0.06 | locus YBR021W, strain FUR4, stronger effect = lower value 0.123 | locus YBR023C, strain chs3, stronger effect = lower value 0.0601 | locus YBR171W, strain sec66, stronger effect = lower value 0.0733 | locus YBR229C, strain ROT2, stronger effect = lower value 0.0267 | locus YBR231C, strain swc5, stronger effect = lower value 0.0573 | locus YBR279W, strain paf1, stronger effect = lower value 0.0573 | locus YCL011C, strain gbp2, stronger effect = lower value 0.055 | locus YCL016C, strain dcc1, stronger effect = lower value 0.0605 | locus YCL029C, strain bik1, stronger effect = lower value 0.0609 | locus YCL061C, strain MRC1, stronger effect = lower value 0.0602 | locus YCL069W, strain vba3, stronger effect = lower value 0.0611 | locus YCR088W, strain abp1, stronger effect = lower value 0.0586 | locus YDL005C, strain med2, stronger effect = lower value 0.0729 | locus YDL035C, strain GPR1, stronger effect = lower value 0.0499 | locus YDL040C, strain nat1, stronger effect = lower value 0.0563 | locus YDL074C, strain BRE1, stronger effect = lower value 0.0802 | locus YDL101C, strain DUN1, stronger effect = lower value 0.0512 | locus YDL134C, strain PPH21, stronger effect = lower value 0.0552 | locus YDL185W, strain tfp1, stronger effect = lower value 0.0826 | locus YDL192W, strain arf1, stronger effect = lower value 0.0605 | locus YDR001C, strain nth1, stronger effect = lower value 0.0561 | locus YDR069C, strain doa4, stronger effect = lower value 0.0578 | locus YDR101C, strain arx1, stronger effect = lower value 0.0591 | locus YDR137W, strain rgp1, stronger effect = lower value 0.0808 | locus YDR150W, strain NUM1, stronger effect = lower value 0.0572 | locus YDR159W, strain sac3, stronger effect = lower value 0.0724 | locus YDR162C, strain NBP2, stronger effect = lower value 0.0544 | locus YDR195W, strain ref2 0.0903 | locus YDR297W, strain sur2, stronger effect = lower value 0.0606 | locus YDR318W, strain mcm21, stronger effect = lower value 0.0624 | locus YDR334W, strain swr1, stronger effect = lower value 0.0599 | locus YDR335W, strain msn5, stronger effect = lower value 0.0601 | locus YDR388W, stronger effect = lower value 0.0556 | locus YDR392W, strain spt3, stronger effect = lower value 0.0767 | locus YDR502C, strain sam2, stronger effect = lower value 0.0598 | locus YEL003W, strain gim4, stronger effect = lower value 0.0527 | locus YEL037C, strain rad23, stronger effect = lower value 0.0584 | locus YEL061C, strain CIN8 (second series), stronger effect = lower value 0.0593 | locus YEL061C, strain CIN8, stronger effect = lower value 0.0474 | locus YER015W, strain faa2, stronger effect = lower value 0.0592 | locus YER016W, strain bim1, stronger effect = lower value 0.0587 | locus YER110C, stronger effect = lower value 0.0715 | locus YER111C, strain swi4, stronger effect = lower value 0.0703 | locus YER155C, strain BEM2 (second series), stronger effect = lower value 0.0841 | locus YER155C, strain BEM2, stronger effect = lower value 0.0716 | locus YER167W, strain BCK2, stronger effect = lower value 0.0534 | locus YFR010W, strain ubp6, stronger effect = lower value 0.0598 | locus YGL078C, strain dbp3, stronger effect = lower value 0.0583 | locus YGL086W, strain mad1, stronger effect = lower value 0.055 | locus YGL167C, strain pmr1, stronger effect = lower value 0.0703 | locus YGL173C, strain kem1, stronger effect = lower value 0.0795 | locus YGL227W, strain vid30, stronger effect = lower value 0.0598 | locus YGL240W, strain doc1, stronger effect = lower value 0.0655 | locus YGL248W, strain PDE1, stronger effect = lower value 0.0448 | locus YGL253W, strain hxk2, stronger effect = lower value 0.0528 | locus YGR078C, strain PAC10, stronger effect = lower value 0.0545 | locus YGR135W, strain pre9, stronger effect = lower value 0.0674 | locus YGR229C, strain SMI1, stronger effect = lower value 0.0636 | locus YGR252W, strain gcn5, stronger effect = lower value 0.153 | locus YHR013C, strain ard1, stronger effect = lower value 0.0817 | locus YHR027C, strain rpn1, stronger effect = lower value 0.0592 | locus YHR030C, strain SLT2, stronger effect = lower value 0.0556 and 0.0924 | locus YHR079C, strain IRE1 (second series), stronger effect = lower value 0.0564 | locus YHR079C, strain IRE1, stronger effect = lower value 0.0965 | locus YHR094C, strain hxt1, stronger effect = lower value 0.0577 | locus YHR129C, strain ARP1, stronger effect = lower value 0.0524 | locus YHR142W, strain chs7, stronger effect = lower value 0.062 | locus YHR200W, strain rpn10, stronger effect = lower value 0.0595 | locus YIL066C, strain RNR3, stronger effect = lower value 0.0478 | locus YIL073C, strain SPO22, stronger effect = lower value 0.0966 | locus YIL125W, strain kgd1, stronger effect = lower value 0.0641 | locus YIR030C, strain dcg1, stronger effect = lower value 0.0583 | locus YJL092W, strain hpr5, stronger effect = lower value 0.0559 | locus YJL095W, strain BCK1 (second series), stronger effect = lower value 0.0547 | locus YJL095W, strain BCK1, stronger effect = lower value 0.049 and 0.0904 | locus YJL115W, strain asf1, stronger effect = lower value 0.0708 | locus YJL129C, strain trk1, stronger effect = lower value 0.0757 | locus YJL134W, strain LCB3, stronger effect = lower value 0.0478 | locus YJL154C, strain vps35, stronger effect = lower value 0.0607 | locus YJL164C, strain tpk1, stronger effect = lower value 0.0535 | locus YJL166W, strain qcr8, stronger effect = lower value 0.0568 | locus YJL168C, strain set2, stronger effect = lower value 0.0569 | locus YJL187C, strain SWE1 (second series), stronger effect = lower value 0.0409 | locus YJL187C, strain SWE1, stronger effect = lower value 0.0593 | locus YJR043C, strain POL32, stronger effect = lower value 0.0614 | locus YJR066W, strain TOR1, stronger effect = lower value -0.00145
